Results filed as inconclusive are left out. A call without a number means that no potency is given here. The source made the active and inactive calls. Calls come from the whole dose curve; as a rule, active = well fitted inhibition curve with a large enough effect; inconclusive = small, poorly fitted or top-dose-only effect; inactive = no such curve, though single readings can be large or run the other way.
Assay: S16 Schwann cell PMP22 intronic element firefly luciferase assay (AID 624032); note: nearly all actives have a fitted effect of over 30% in size
Settings: S16 rat Schwann cells, PMP22 element FLuc, 24 h; series mostly up to 57.5 µM
Procedure, shortened: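 Rat S16 Schwann cells stably carrying firefly luciferase driven by a PMP22 intronic element, in 10% FBS, treated 24 h at 37 C. ONE-Glo luminescence normalized to PTC124 control and DMSO (0%); curves classed by r2, magnitude and activity.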
Potency is the fitted concentration of half-maximal effect.

Row | SMILES | Potency
1 | CCCCCCCCCCCCCCCCCCCCCC(=O)Nc1ccn([C@@H]2O[C@H](CO)[C@@H](O)[C@@H]2O)c(=O)n1 | inactive
2 | Cc1cccc(C)c1NC(=O)NC1=CCCN1C | inactive
3 | Cc1ccc(C(C)(C)c2ccc(C)cc2)cc1 | inactive
4 | CCOc1ccc(S(=O)(=O)O)c2cccnc12 | inactive
5 | O=C(O)CCC/C=C\C[C@@H]1[C@@H](/C=C/[C@@H](O)COc2cccc(Cl)c2)[C@H](O)C[C@@H]1O | inactive
6 | FC(F)(F)COCC(F)(F)F | inactive
7 | Cc1nc(NS(=O)(=O)c2ccc(N)cc2)nc(C)c1Br | inactive
8 | C=CCCCCCCCCC(=O)OC | inactive
9 | O=C1c2ccccc2CN2C(=O)c3ccccc3CN12 | inactive
10 | O=C(O)c1ccc(OCCn2ccnc2)cc1 | inactive
11 | c1ccc(-n2cnnn2)cc1 | inactive
12 | COC(=O)CCC[N+](C)(C)C | inactive
13 | CC[C@H]1OC(=O)[C@H](C)[C@@H](O[C@H]2C[C@@](C)(OC)[C@@H](O)[C@H](C)O2)C(C)[C@@H](O[C@@H]2O[C@H](C)C[C@H](N(C)C)[C@@H]2O)[C@](C)(OC)C[C@@H](C)C(=O)[C@H](C)[C@@H](O)[C@]1(C)O (some centres not stated) | inactive
14 | CC(C)(C)CC(C)(C)c1cc(Cc2cc(C(C)(C)CC(C)(C)C)cc(-n3nc4ccccc4n3)c2O)c(O)c(-n2nc3ccccc3n2)c1 | inactive
15 | C[Se]CC[C@H](N)C(=O)O | inactive
16 | CCOC(=O)c1c[nH]c2cc(OCC(C)C)c(OCC(C)C)cc2c1=O | inactive
17 | S=C=Nc1ccc(N=C=S)cc1 | inactive
18 | Nc1nc(=O)n([C@@H]2CS[C@H](CO)O2)cc1F | inactive
19 | CCCC(=O)O | inactive

Row | SMILES | Potency
20 | Cc1cc(=O)c(C(=O)N[C@@H](C(=O)N[C@@H]2C(=O)N3C(C(=O)O)=C(CSc4nnnn4C)CS[C@H]23)c2ccc(O)cc2)c[nH]1 | inactive
21 | CC(=O)[O][Al][O]C(C)=O | inactive
22 | N=C(N)n1cccn1 | inactive
23 | CC(=O)Nc1ccc(NC(=S)NC(=O)c2ccc(C(C)(C)C)cc2)cc1 | inactive
24 | Cc1cc(C(=O)NCCc2ccc(S(=O)(=O)NC(=O)NN3CCCCCC3)cc2)no1 | inactive
25 | CS(=O)(=O)OCC(O)C(O)COS(C)(=O)=O (configuration not stated) | inactive
26 | CN=C1C=CC(=C(c2ccc(N(C)C)cc2)c2ccc(N(C)C)cc2)C=C1 | 14.4 µM (active)
27 | CC(C)(COP(=O)(O)OP(=O)(O)OC[C@H]1O[C@@H](n2cnc3c(N)ncnc32)[C@H](O)[C@@H]1OP(=O)(O)O)C(O)C(=O)NCCC(=O)NCCS (some centres not stated) | inactive
28 | O=C(Nc1ccc(O)cc1)c1ccccc1O | inactive
29 | O=P(O)(O)OC[C@H](O)CO | inactive
30 | COc1ccc(/C=N/NC(=O)c2ccncc2)c(C(=O)O)c1OC | inactive
31 | CNC(=O)[C@H](Cc1c[nH]c2ccccc12)NC(=O)[C@@H](CC(=O)NO)CC(C)C | inactive
32 | CCCCCCOC(=O)c1cccnc1 | inactive
33 | CC(C)c1nc(N(C)S(C)(=O)=O)nc(-c2ccc(F)cc2)c1/C=C/C(O)CC(O)CC(=O)O (configuration not stated) | inactive
34 | CCCc1nc(C(C)(C)O)c(C(=O)OCc2oc(=O)oc2C)n1Cc1ccc(-c2ccccc2-c2nn[nH]n2)cc1 | inactive
35 | C[C@H](N)C(=O)N[C@@H](C)P(=O)(O)O | inactive
36 | CCC(O)c1ccccc1 (configuration not stated) | inactive
37 | CCCCC[C@H](O)/C=C/[C@@H]1[C@H]2C/C(=C/CCCC(=O)O)O[C@H]2C[C@H]1O | inactive

Source: PubChem BioAssay (NCATS)
